Sampled rows, rich in hits. Any-hit rate of the full collection: about 3.1%.
uPA generation: blocks generation of uPA at the cell surface; cell surface uPA generation assay, qHTS; Potency, µM (top dose mostly 38.3 µM), inactives show at the top dose activity change, negative = inhibition, hits mostly inhibitors; actives 0.31% (n = 330,000); active = well fitted inhibition curve with a large enough effect; inconclusive = small, poorly fitted or top-dose-only effect; inactive = no such curve, though single readings can be large or run the other way; tested in mouse RAW 264.7 cells; note: potency is the fitted concentration of half-maximal effect; % is set by controls: 0 for no effect and ±100 for the full control effect; nearly all actives have a fitted effect of over 55% in size
RGS4 inh: blocks human RGS4-accelerated GTP hydrolysis | AID 504845 | Potency, µM (series often up to 114 µM), without a hit: at the highest dose activity change, negative = inhibition, most hits filed as inhibitors | actives 0.039% (n = 390,000) | Transcreener GDP fluorescence polarization, RGS4-accelerated GTP hydrolysis; active = well fitted inhibition curve with a large enough effect; inconclusive = small, poorly fitted or top-dose-only effect; inactive = no such curve, though single readings can be large or run the other way; note: potency is the fitted concentration of half-maximal effect; % is set by controls: 0 for no effect and ±100 for the full control effect; nearly all actives have a fitted effect of over 75% in size
Target sequence (P49798 whole entry, looked up): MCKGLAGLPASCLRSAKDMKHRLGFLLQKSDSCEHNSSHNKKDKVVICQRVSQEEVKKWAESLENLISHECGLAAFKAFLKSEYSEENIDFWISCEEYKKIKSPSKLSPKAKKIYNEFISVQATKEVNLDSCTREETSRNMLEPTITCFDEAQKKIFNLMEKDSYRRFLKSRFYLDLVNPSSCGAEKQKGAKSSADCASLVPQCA
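MLSMR compounds (23 nl, pin-transferred) preincubated 10 min at room temperature with a 500nM (2x) first reagent, then RGS4 at 900nM (2x) plus Transcreener GDP mix added; fluorescence polarization (620/688 nm) read before and after 90 min at 30 °C.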
DRD3 antagonist: blocks the human D3 dopamine receptor; P35462; D3R cells, DiscoveRx beta-arrestin luminescence, antagonist mode; stronger effect = lower value; max response, negative = inhibition, %; actives 2.5% (n = 360,000); AID 652054; in the data active = max response below about -50%; inconclusive = no clear call, values can overlap the other calls; note: % is set by controls: 0 for no effect and ±100 for the full control effect
Target sequence (P35462 whole entry, looked up): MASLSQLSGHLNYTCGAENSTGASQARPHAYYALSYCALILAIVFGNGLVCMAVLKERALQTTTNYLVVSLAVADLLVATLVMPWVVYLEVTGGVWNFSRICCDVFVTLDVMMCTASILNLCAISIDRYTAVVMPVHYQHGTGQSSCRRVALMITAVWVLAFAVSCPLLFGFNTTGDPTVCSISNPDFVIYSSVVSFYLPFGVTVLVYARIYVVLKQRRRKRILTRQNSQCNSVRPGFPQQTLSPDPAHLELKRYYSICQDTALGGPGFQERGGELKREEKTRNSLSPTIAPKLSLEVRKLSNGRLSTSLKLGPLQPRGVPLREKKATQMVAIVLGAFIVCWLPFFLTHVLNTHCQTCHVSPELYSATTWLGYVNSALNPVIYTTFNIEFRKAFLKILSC
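Cells expressing the human receptor were seeded at 1500 cells/well, incubated overnight at 37 degrees C in 5% CO2, then exposed to library compounds with dopamine controls for 90 minutes at 37 degrees C before luminescent detection.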
DRD3 agonist: activates the human D3 dopamine receptor; actives 0.58% (n = 410,000); AID 652048; P35462; D3R DiscoveRx beta-arrestin cells, luminescence, 90 min; max activation, %; in the data active = max activation above about 30%; note: 0% is about no effect
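Agonist-mode cell screen: cells plated at 1500/well and incubated overnight at 37 °C, then exposed to library compounds for 90 min at 37 °C. Detection reagent was added for 30–60 min at room temperature, and luminescence was read.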
Active calls of the source: *; ? = inconclusive; . = no result given; ! = not confirmed by another sample; [ ] = another dose, or the depositor's remark.

SMILES | uPA generation | RGS4 inh | DRD3 antagonist | DRD3 agonist
COc1ccc(N=N/C(=C\O)C(=O)c2cccs2)cc1 | 3.7% | -13.2% | 13.1 | 21.1
Cc1cc(Br)ccc1NC(=O)CNC(=O)Cn1ncc(Cl)c(Cl)c1=O | -0.4% | 9.5% | -82.7* | -15.4
CN1CCCC1CCOC(C)(c1ccccc1)c1ccc(Cl)cc1 (configuration not stated) | -21.0% | 23.1% | -101.4* | .
Cn1c(-c2c(N)n(CCCc3ccccc3)c3nc4ccccc4nc23)nc2ccccc21 | . | 4.6% | 14.3 | 3.6
CCOC(=O)c1nnn(-c2ccc([N+](=O)[O-])cc2[N+](=O)[O-])c1C | 8.91µM* | 13.1% | 3.4 | 2.9
CN(c1ccccc1)S(=O)(=O)c1ccc(C(=O)Nc2nnc(-c3ccc(F)cc3)o2)cc1 | -1.8% | 17.5%[11.4 µM] | -87.9* | -3.7
CCC(C)Sc1cccc(-c2nc3cc(C)ccn3c2NCc2ccccc2)c1 (configuration not stated) | -19.1% | -27.8% | 39.2 | 76.7*
COc1cc2c(c(O)c1OC)-c1c(cc(OC)c(OC)c1OC)C[C@@H](C)[C@@H](C)C2 | -20.5% | -19.8% | -4.4 | 3.9
COC(=O)c1c(NC(=O)c2ccco2)sc2c1C(C(=O)OC)CC2 (configuration not stated) | -11.4% | -34.2% | -50.1* | 4.1
Cc1nn(-c2ccccc2)c2nc(-c3ccco3)cc(C(=O)O)c12 | 1.2% | ? | -51.7* | 5.7
COc1ccc(-n2c(/C=C/c3cccc4ccccc34)nc3ccccc3c2=O)cc1Cl | . | 5.7% | . | 4.0
CC(C)CCN1CCC(CN2C(=S)NC[C@@H]2Cc2ccccc2)CC1 | 11.5% | 11.6% | -27.7 | -49.8
CC(=O)c1ccc(NC(=O)CN2CCC(C(=O)c3ccc4c(c3)OCCO4)CC2)cc1 | 0.3% | -14.0% | -5.9 | -2.1
COc1ccc(C(CNC(=O)c2cccc(S(=O)(=O)N3CCCCC3)c2)N2CCCC2)cc1 (configuration not stated) | -13.0% | 30.8% | -51.3* | -12.0
O=S(=O)(Nc1ccon1)c1cc(Cl)ccc1Cl | -1.8% | -20.4% | 4.7 | 0.8
COc1ccc(CNC(=O)c2cc3c(=O)oc4ccc(C)cc4c3s2)c(OC)c1 | . | -10.6% | . | 5.5
CCCc1nnc(SCC(=O)N2CCCCC2C)n1CC1CCCO1 (configuration not stated) | 1.6% | 13.6% | -64.7* | 1.8
CC1=C(CCN2CCN(C3CCCC3)C(CCO)C2)C(C)(C)CCC1 (configuration not stated) | 0.7% | 3.9% | -12.1 | -22.9
CC1(C)Cc2c(C#N)c(N3CCN(C(=O)c4ccco4)CC3)nc(Cc3ccccc3)c2CO1 | 11.7% | -45.1% | 0.1 | 30.3*
CCOC(=O)c1oc2ccc(S(=O)(=O)Nc3ccc4c(c3)n(C)c(=O)n4C)cc2c1C | ? | -5.9% | 9.3 | 31.8*
Nc1nc(CN2CCN(Cc3ccccc3)CC2)nc(Nc2ccc3c(c2)OCCO3)n1 | 0.8% | -28.6%[56.9 µM] | -59.4* | -0.3
c1ccc(CCCNCC2COc3ccccc3O2)cc1 (configuration not stated) | -0.6% | -2.8% | ? | 17.1
COc1ccc(Cc2c(C(C)(C)C)nc3cc(C)c(Br)c(C)n23)c(C)c1 | . | . | 38.4 | 7.7
COc1cc2c(C#CCCO)c(-c3ccsc3)oc(=O)c2cc1OC | ? | -6.6% | 26.1 | 13.2
C[C@@](N)(C(=O)O)c1ccc(S(=O)(=O)O)cc1 | . | -43.9%[56.9 µM] | . | .
SMILES | uPA generation | RGS4 inh | DRD3 antagonist | DRD3 agonist
COC(=O)[C@]1(Sc2ccc(C)cc2)CC(=O)N[C@@H]1c1ccco1 | . | . | -69.3* | -8.3
COc1ccc2c(c1)CC(C(=O)Nc1cccc(C)c1C)CO2 (configuration not stated) | . | 7.7% | . | 1.6
Cc1nn2c(NCCN3CCOCC3)c3c(nc2c1-c1ccccc1)CCCC3 | -1.8% | -23.3% | 4.1 | -8.4
Cc1ccc(NC(=O)c2ccc(NC(=O)C3CCCC3)cc2)c(C)c1 | . | -10.5% | . | .
CCCOP(=O)(c1ccc(N(C)C)cc1)C(O)c1cccnc1 (configuration not stated) | . | -6.3% | -8.4 | 30.2*
CCC(Cc1c(I)cc(I)c(O)c1I)C(=O)O (configuration not stated) | . | . | . | 6.1
OCC[C@H]1C[C@@H](O)[C@H](O)[C@]2(Cc3ccccc3CCO2)O1 | 4.3% | 8.3% | -9.3 | 31.2*
O=C(Oc1c(Cl)cc(Cl)c2cccnc12)c1cccs1 | -15.4% | -18.3% | ? | -16.4
COc1ccccc1OCCCN1CCC(C(O)(c2ccccc2)c2ccccc2)CC1 | . | . | -84.5* | -16.2
Cc1cc(O)c2c(c1)O[C@@]1(C)CC[C@H]3C(C)(C)CCCC34CO[C@@H]2[C@H]41 (some centres not stated) | . | . | . | 4.7
OCCC1CN(CCCc2ccccc2)CCN1Cc1ccccc1 (configuration not stated) | 3.0% | -15.9% | -82.0* | -21.3
Cc1cc(C)cc(NC(=O)CSCn2nnc3c(=O)[nH]c(Cc4ccc(F)cc4)nc32)c1 | . | -3.1% | . | -6.1
CC1CCCC(C)N1CCCNC(=O)c1ccc2nc(N3CCCCC3)sc2c1 (configuration not stated) | ? | 5.6% | -17.3 | -4.7
OC(CN1CCOCC1)c1ccc(F)cc1 (configuration not stated) | -11.0% | 19.7% | -20.3 | 0.6
N#Cc1cc2ccccc2nc1SCc1cccnc1 | -5.7% | -12.3% | -83.0* | 13.8
S=C(Nc1ccc(Br)cc1Cl)N1CCCC1 | -6.9% | -4.3% | 10.8 | 13.8
CCc1cc(=O)oc2cc(OC(C)=O)cc(OC(C)=O)c12 | 12.4% | -3.5% | -58.3* | 1.9
COc1ccc(C(=O)N2CCCC(N3CCN(c4ccccc4OC)CC3)C2)c(OC)n1 (configuration not stated) | -0.8% | -10.4% | -18.7 | -6.0
CC(=O)Nc1ccn(C2OC(C(COC(C)=O)NC(=O)C(COCc3ccccc3)NC(=O)OC(C)(C)C)C(OC(C)=O)C2OC(C)=O)c(=O)n1 (configuration not stated) | . | 24.4% | . | .
CCN1C(=O)[C@H]2[C@@H](c3ccc(-c4ccc(C(C)=O)cc4)c(OC)c3)N[C@@](Cc3ccccc3)(C(=O)OC)[C@H]2C1=O | ? | -18.0% | -59.3* | -7.9
C#Cc1ccccc1OCCCN1CCC(C(O)(c2ccccc2)c2ccccc2)CC1 | . | . | ? | -13.8
O=c1c(N2CCN(c3cccc(C(F)(F)F)c3)CC2)csc2ccccc12 | . | -1.3% | . | -22.2
COC(=O)c1cc2oc3ccccc3c2n1Cc1c(F)cccc1Cl | . | 19.4% | . | -13.4
CC(=O)Nc1c(O)nc(SCc2ccccc2C#N)[nH]c1=O | -3.9% | -25.3% | -51.0* | 8.5
CC1(C)Oc2cc3oc(-c4cc(O)cc(O)c4)cc3cc2CC1O (configuration not stated) | 8.91µM* | 3.9% | -16.3 | -12.8
Cc1cc(Sc2nc(N)ncc2[N+](=O)[O-])ncn1 | -12.6% | -10.2% | -60.2* | -7.4
C=C(NC(=O)C(=C)NC(=O)c1csc(C2=N[C@@H]3c4csc(n4)[C@H]4NC(=O)c5csc(n5)[C@H]([C@](C)(O)[C@@H](C)O)NC(=O)[C@H]5CSC(=N5)C(=CC)NC(=O)C([C@@H](C)O)NC(=O)c5csc(n5)[C@]3(CC2)NC(=O)[C@H](C)NC(=O)C(=C)NC(=O)[C@H](C)NC(=O)C([C@@H](C)CC)NC2C=Cc3c([C@H](C)O)cc(nc3C2O)C(=O)O[C@@H]4C)n1)C(N)=O (some centres not stated) | . | . | . | -1.4
CCN(CC)CCCNC(=O)C1c2ccccc2C(=O)N(CCOC)C1c1ccc(F)cc1 (configuration not stated) | 3.0% | -3.7% | 4.4 | 2.8
Cc1ccc(NC(=O)C[n+]2ccccc2)cc1[N+](=O)[O-] | -3.1% | 9.4% | -59.4* | -10.0
COc1cc2c(cc1OC)CN(C(=O)/C=C/c1cccs1)CC2 | 3.16µM* | -3.2% | 4.8 | -3.5

Bioassay records deposited in PubChem by National Center for Advancing Translational Sciences (NCATS).
